Screening results: PubChem, several laboratories
Only some compounds are listed: those with a hit (about 2% of all), similar ones and a draw of the others.
sPLA2-III inh – Blocks human group III sPLA2 activity; inhibition, % at 12.2 µM; QFRET BODIPY PC-A2 liposome hydrolysis, fluorescence; 370,000 tested, 0.56% active; AID 743126;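 active means inhibition above mean plus 3 SD of compounds lying within the high and low control bounds, cut at about 19% in these data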;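 further: 0% = median of test compound wells and 100% = no enzyme DMSO wells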
DAGLB inh – blocks human DAGLB lipase activity; HEK293T DAGLB membrane lysate, EnzChek fluorogenic substrate; 340,000 tested, 0.059% active; inhibition, % at 5.17 µM; in the data active means inhibition above about 34%;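 further: 0% = enzyme with vehicle and 100% = wells lacking enzyme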
Target sequence (Q8NCG7 whole entry, looked up): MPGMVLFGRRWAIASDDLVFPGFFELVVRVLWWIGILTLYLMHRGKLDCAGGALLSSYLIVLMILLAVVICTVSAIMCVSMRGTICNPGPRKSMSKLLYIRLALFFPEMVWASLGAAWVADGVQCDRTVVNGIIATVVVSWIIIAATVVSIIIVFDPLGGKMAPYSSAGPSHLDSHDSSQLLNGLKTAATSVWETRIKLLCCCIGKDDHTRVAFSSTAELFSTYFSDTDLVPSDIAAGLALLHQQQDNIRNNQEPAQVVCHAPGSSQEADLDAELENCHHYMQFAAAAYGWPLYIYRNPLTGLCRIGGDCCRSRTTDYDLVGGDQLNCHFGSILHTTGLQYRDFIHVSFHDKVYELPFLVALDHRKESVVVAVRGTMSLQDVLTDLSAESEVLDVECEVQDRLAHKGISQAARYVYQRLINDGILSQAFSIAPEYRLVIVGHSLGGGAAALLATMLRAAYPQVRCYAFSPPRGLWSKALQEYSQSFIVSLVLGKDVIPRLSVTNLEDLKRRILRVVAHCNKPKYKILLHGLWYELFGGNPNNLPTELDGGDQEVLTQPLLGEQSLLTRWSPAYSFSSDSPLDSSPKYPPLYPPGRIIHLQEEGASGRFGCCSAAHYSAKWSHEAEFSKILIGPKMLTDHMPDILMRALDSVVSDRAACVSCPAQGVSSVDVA
NadD block – NadD (S. aureus) enzyme inhibition; inhibition, % at 20 µM; 360,000 tested, 0.78% active; AID 602399; purified NadD enzyme, colorimetric absorbance read-out; in the data active means inhibition above about 26%
Neddylation inh – inhibitors of human cullin neddylation; TR-FRET cullin neddylation, biochemical; inhibition, % at 25 µM; 360,000 tested, 0.58% active; AID 651699; in the data active means inhibition above about 36%
ARNT TACC3 PPI – ARNT/TACC3 interaction disruption. Q9Y6A5. AlphaScreen His-ARNT PAS-B/GST-TACC3 binding, luminescence; TACC3 fragment carries E629A point mutation. inhibition, % at 9.99 µM. 390,000 tested, 0.66% active. AID 623870;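 active means mean inhibition of replicates at least 50% and at least half of replicates each reaching 50%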;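 further: 0% = complete ARNT plus TACC3 wells and 100% = ARNT alone without TACC3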
hGIII sPLA2 conf – human GIII-sPLA2 inhibition, confirmation; shares compounds with sPLA2-III inh; recombinant hGIII-sPLA2, BODIPY PC-A2 QFRET fluorescence; inhibition, % at 12.2 µM; 2,000 tested, 34% active; AID 743280;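 active means mean inhibition across triplicates above the hit cutoff set in the earlier primary screen, cut at about 19% in these data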;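 further: 0% = enzyme with DMSO and 100% = DMSO wells lacking enzyme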
535nm interf – counter-screen for HGIII-sPLA2 inhibitors: 535nm fluorescence interference. 2,000 tested, 8.5% active. BODIPY FL product fluorescence interference, QFRET. inhibition, % at 12.2 µM. shares compounds with sPLA2-III inh;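 active means average inhibition above the solvent-only control mean plus 3 SD, cut at about 6% in these data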;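 further: 0% = DMSO with substrate plus product and 100% = DMSO with substrate alone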
535nm interf DR – interferes with 535nm fluorescence in dose response counter-screen; shares compounds with sPLA2-III inh; BODIPY FL product fluorescence interference, cell-free; IC50, µM; 240 tested, under 10 active; AID 743455;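 active means IC50 at or below 10 µM; inactive means IC50 above 10 µM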
The depositor's hits bear a star; · = no result shown.

SMILES | sPLA2-III inh | DAGLB inh | NadD block | Neddylation inh | ARNT TACC3 PPI | hGIII sPLA2 conf | 535nm interf | others
Cc1cc(C)c(NC(=O)CNC(=O)c2cc(C3CC3)nc3c2cnn3C(C)C)c(C)c1 | -13.9 | -2.6 | 0.5 | · | · | · | ·
O=C(c1cccc(F)c1)N1C[C@@H]2[C@H](c3ccccc31)[C@@H](CO)N2C(=O)c1ccc(F)cc1 | · | · | · | · | -7.3 | · | ·
O=C(N/C(=C/c1cccs1)c1nc2ccccc2[nH]1)c1ccccc1 | 2.7 | -1.6 | -3.3 | 28.2 | -7.4 | · | ·
CCOC(=O)CSc1ccc(-c2nc3ccccc3[nH]2)cn1 | 4.4 | -1.4 | -3.4 | 16.9 | -1.7 | · | ·
CCSc1nnc(NC(=O)C2CC2c2ccccc2)s1 (configuration not stated) | 12.2 | 0.3 | 12.5 | -1.8 | · | · | ·
O=C(NCc1cccs1)c1cc(-c2ccccc2)nc2ccccc12 | 7.7 | -4.5 | -0.1 | -22.4 | -7.2 | · | ·
N#CC1(Nc2cccc(Br)c2)C(=O)Nc2ccccc21 (configuration not stated) | 21.9* | -1.2 | -5.7 | -3.7 | -2.4 | -18.0 | -1.9
COc1cccc(C#Cc2cnc3c(c2)C(=O)N([C@@H](C)CO)C[C@@H](C)[C@H](CN(C)C(=O)C2CC2)O3)c1 | · | · | · | · | -9.9 | · | ·
CCCNC(=O)Nc1ccc2c(c1)OC[C@@H](C)N(C(=O)CC)C[C@@H](C)[C@@H](OC)CN(C)C2=O | · | · | · | · | -0.1 | · | ·
Cc1onc(-c2ccccc2)c1C(=O)NN=Cc1cc(Cl)cc(Cl)c1O | 22.2* | · | · | · | · | 17.2 | 10.5*
CCOc1cccc(/C=N\NC(=O)Cc2cccs2)c1O | -18.5 | · | · | · | · | · | ·
C[C@H](NC(=O)C[C@H]1CC[C@@H]2[C@H](COC[C@H](O)CN2C)O1)c1ccccc1 | · | · | · | · | 2.2 | · | ·
CCCNC(=O)C[C@H]1CC[C@@H]2[C@H](COc3ccc(NC(=O)COC)cc3C(=O)N2C)O1 | · | · | · | · | -2.9 | · | ·
COCC(=O)Nc1ccc2c(c1)OC[C@@H](C)N(Cc1cc(F)ccc1F)C[C@H](C)[C@@H](OC)CN(C)C2=O | · | · | · | · | -4.4 | · | ·
C/C(=N\NC(=S)NCCc1ccccc1)c1ccc(O)cc1O | 33.4* | 3.1 | 6.1 | 14.8 | 13.3 | 40.4* | 3.0 | 535nm interf DR=>122
Cc1ccc(S(=O)(=O)N2c3ccccc3-c3c(ssc3=S)C2(C)C)cc1 | 27.8* | 19.2 | -0.4 | -25.1 | 17.1 | 24.2* | 4.7
CC1CCN(c2c([N+](=O)[O-])c(=O)oc3ccccc23)CC1 | 20.8* | -0.1 | 4.0 | 0.9 | -2.8 | 3.9 | -1.4
C1=CCC(CN2CCN(C3CCCCCC3)CC2)CC1 (configuration not stated) | 19.7* | 2.9 | -3.4 | -7.4 | -3.4 | -0.2 | -14.1
COc1ccccc1S(=O)(=O)N(C)C[C@@H]1Oc2cc(C#CCC(C)C)ccc2S(=O)(=O)N([C@@H](C)CO)C[C@H]1C | · | · | · | · | 0.4 | · | ·
CNCc1ccccc1Sc1cc(O)ccc1O | 19.7* | 5.6 | 5.7 | 11.3 | 12.7 | 37.6* | -6.1 | 535nm interf DR=>122
CCn1c2ccccc2c2cc(NC(=O)c3ccc(Br)o3)ccc21 | 20.9* | 2.2 | 21.2 | 5.1 | -1.5 | 15.8 | -2.4
O=C(CCN1C(=O)/C(=C/c2ccco2)SC1=S)Nc1ccc(C(=O)O)c(O)c1 | -23.1 | 3.9 | 3.3 | 13.1 | 16.0 | · | ·
Cc1cccc(NC(=S)NNC(=O)c2nn(C)cc2Cl)c1 | 37.4* | 1.4 | 4.6 | 0.9 | · | 42.8* | 0.6 | 535nm interf DR=>122
CNC[C@@H]1OCCCC[C@H](C)Oc2ccc(NC(=O)c3ccccc3)cc2C(=O)N([C@H](C)CO)C[C@H]1C | · | · | · | · | 11.3 | · | ·
C/C(=N/NS(=O)(=O)c1ccc(C)cc1)c1ccc(NC(=O)C(F)(F)F)cc1 | 21.7* | -3.0 | -5.9 | 1.2 | -9.6 | 2.5 | -0.1
SMILES | sPLA2-III inh | DAGLB inh | NadD block | Neddylation inh | ARNT TACC3 PPI | hGIII sPLA2 conf | 535nm interf | others
NC(c1csc(NC(=O)Nc2ccccc2)n1)C1CCCCC1 (configuration not stated) | 22.3* | · | 0.3 | 1.2 | · | 7.9 | -12.1
C[C@H](CO)N1C[C@H](C)[C@@H](CN(C)Cc2cccnc2)OCc2ccccc2-c2c(n(C)c3ccccc23)C1=O | · | · | · | · | 12.1 | · | ·
COCCn1nnnc1CN(CCc1ccccc1)Cc1cc2ccc(C)cc2[nH]c1=O | -9.2 | -0.3 | 0.5 | 6.0 | -1.5 | · | ·
COCC(=O)N(C)C[C@@H]1Oc2ncc(C#Cc3ccc(F)cc3)cc2C(=O)N([C@@H](C)CO)C[C@@H]1C | · | · | · | · | 1.3 | · | ·
CN(C)CC(C)(C)CN=Cc1c(O)[nH]c2ccccc12 | 19.3* | 3.4 | -2.8 | -13.1 | -15.3 | 15.3 | -1.8
CCOC(=O)c1sc(=S)n(C)c1NC(=O)c1ccccc1C | 24.4* | 0.1 | 4.4 | -6.2 | 16.9 | 4.7 | -6.5
CCc1nc(SCC(=O)Nc2ccc(N(C)C)cc2)c2ccccc2n1 | 22.2* | -4.2 | -4.8 | -44.4 | 0.9 | 23.1* | -0.6
C[C@@H]1CN([C@@H](C)CO)C(=O)c2cccc(NC(=O)Nc3ccccc3)c2O[C@@H]1CN(C)C(=O)Nc1ccc(C(F)(F)F)cc1 | · | · | · | · | 7.3 | · | ·
COc1cccc(S(=O)(=O)N(C)C[C@@H]2Oc3ncc(-c4cccc(C(F)(F)F)c4)cc3C(=O)N([C@H](C)CO)C[C@@H]2C)c1 | · | · | · | · | -4.3 | · | ·
Cc1ccc(S(=O)(=O)N2CCN(c3ncnc4scc(-c5ccccc5)c34)CC2)cc1 | 18.8 | -0.2 | 14.4 | -29.8 | 11.1 | · | ·
COc1cccc(N=Nc2c(=O)[nH]n3c(C)cc(C)nc23)c1 | 22.5* | 6.4 | -1.5 | -85.1 | 5.4 | -5.2 | 0.5
CNC(=O)C[C@@H]1CC[C@H]2[C@H](COc3ccc(NC(=O)Nc4cc(C)cc(C)c4)cc3C(=O)N2C)O1 | · | · | · | · | -4.4 | · | ·
C[C@H](CO)N1C[C@H](C)[C@@H](CN(C)C(=O)NC2CCCCC2)Oc2ccc(NC(=O)Nc3ccc4c(c3)OCO4)cc2CC1=O | · | · | · | · | 10.2 | · | ·
CC(C)Cn1c(-c2ccc(Br)cc2)c[nH]c1=S | 28.0* | 0.4 | 18.9 | -28.4 | 11.5 | 37.5* | 5.5
CCCNC(=O)c1ccc2c(=O)c(O)c(-c3cccc(Br)c3)[nH]c2c1 | 19.6* | 9.7 | -2.2 | 20.4 | -16.0 | 10.0 | -2.8
CC(=O)N1[C@@H]2Cn3c(ccc(C4=CCCCC4)c3=O)[C@H]1[C@@H](C(=O)NC1CCCC1)[C@@H]2CO | · | · | · | · | -3.6 | · | ·
Cc1ccc(NC(=S)NNC(=O)c2nnn(-c3ccccc3)c2C)cc1 | 36.1* | 3.7 | 2.6 | 9.1 | 59.0* | 31.1* | -3.3 | 535nm interf DR=>122
CCCN(CCC)C(=O)c1oc2ccccc2c1NC(=O)Cc1cccc(OC)c1 | 19.6* | -14.5 | -12.1 | 6.8 | 1.4 | -2.0 | -18.9
